# Screens from PubChem BioAssay.
# TDP1 cell noCPT – qHTS for Inhibitors of human tyrosyl-DNA phosphodiesterase 1 (TDP1): qHTS in cells in absence of CPT; AID 686978, 2013; actives 15% (n = 420,000); DT40 Tdp1-/- hTDP1 cells, no CPT, ATP luminescence, 48 h; Potency, µM (highest dose often 46.2 µM), for inactives: at the top dose activity change, negative = growth inhibition, actives largely listed as inhibitors; further: nearly all actives have a fitted effect of over 55% in size
#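 Chicken DT40 Tdp1-/- cells complemented with human TDP1, screened without camptothecin (DMSO vehicle only), 400 cells/well. Compounds pin-transferred, cells incubated at 37 °C for at least 48 hr. Growth read as ATP-dependent luminescence (CellTiter-Glo, 30 min at RT).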
# VDR inh – blocks the human vitamin D receptor; actives 0.93% (n = 400,000); P11473; Potency, µM, for inactives: max response, negative = inhibition, usual class: inhibitors; VDR-SRC2-3 peptide fluorescence polarization, 2 h
#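 Two reagent solutions held at 4 deg C in the dark were dispensed, compounds pinned at 23 nl, and the mixture incubated 2 h at room temperature. Read-out: fluorescence polarization of VDR–SRC2-3 peptide binding.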
# DT40 TDP1 CPT – DT40-hTDP1 cell growth loss with CPT; chicken DT40 Tdp1-/-;hTDP1 cells + 20 nM CPT, ATP luminescence, 48 h; Potency, µM (top dose mostly 46.2 µM), without a hit: top-dose activity change, negative = growth inhibition, usual class: inhibitors; actives 12% (n = 420,000); further: nearly all actives have a fitted effect of over 55% in size
#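 Chicken DT40 Tdp1-/- cells complemented with human TDP1, 400 cells/well, exposed to compounds plus 20 nM camptothecin for at least 48 h at 37 C; viability read as ATP content by CellTiter-Glo luminescence.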
# PLK1 PBD inh – inhibitors of human PLK1 polo-box domain binding; Plk1 PBD binding of FITC phosphopeptide, fluorescence polarization; Potency, µM, for the others: max response, negative = inhibition, usual class: inhibitors; actives 2.8% (n = 360,000); AID 720504; further: series mostly up to about 57 µM; nearly all actives have a fitted effect of over 65% in size
# TDP1 block – blocks human tyrosyl-DNA phosphodiesterase 1 | Q9NUW8 | recombinant TDP1, AlphaScreen DNA substrate cleavage | Potency, µM (top dose mostly 130 µM), without a hit: at the highest dose activity change, negative = inhibition, most hits filed as inhibitors | actives 0.28% (n = 350,000) | AID 485290; further: nearly all actives have a fitted effect of over 40% in size
# Target sequence (Q9NUW8 whole entry, looked up): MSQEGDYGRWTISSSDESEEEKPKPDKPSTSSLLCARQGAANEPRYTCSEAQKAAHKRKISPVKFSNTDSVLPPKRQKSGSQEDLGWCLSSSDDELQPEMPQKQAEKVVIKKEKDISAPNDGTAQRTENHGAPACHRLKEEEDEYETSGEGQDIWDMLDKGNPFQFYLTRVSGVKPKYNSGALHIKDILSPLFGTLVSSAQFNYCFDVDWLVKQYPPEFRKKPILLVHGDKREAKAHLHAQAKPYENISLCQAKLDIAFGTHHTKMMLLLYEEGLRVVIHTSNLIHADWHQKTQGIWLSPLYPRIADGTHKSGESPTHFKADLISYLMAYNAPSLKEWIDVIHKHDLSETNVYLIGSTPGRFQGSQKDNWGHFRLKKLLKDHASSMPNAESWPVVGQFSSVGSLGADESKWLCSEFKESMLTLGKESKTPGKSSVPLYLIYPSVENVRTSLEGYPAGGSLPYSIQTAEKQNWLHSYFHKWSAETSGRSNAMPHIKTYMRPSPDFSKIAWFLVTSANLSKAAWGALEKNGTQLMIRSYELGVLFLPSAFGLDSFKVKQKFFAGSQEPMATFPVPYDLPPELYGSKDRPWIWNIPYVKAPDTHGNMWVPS
#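 AlphaScreen read-out: signal falls as enzyme removes the 3' tyrosine-FITC from a 5'-biotinylated DNA oligo (15 nM, 5 min, RT). Enzyme was E. coli-made recombinant Tdp1 at 1 nM, exposed to compound for 15 min beforehand; beads 10 ug/ml, 10 min.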
# KAT2A inh – GCN5L2 (KAT2A) acetyltransferase inhibition; actives 0.21% (n = 390,000); Potency, µM (series often up to 58.9 µM), inactives show top-dose activity change, negative = inhibition, hits mostly inhibitors; GCN5L2 HAT assay, ThioGlo1 CoA-SH fluorescence; Q92830
#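 Fluorescence readout, Ex340nm/Em540nm: ThioGlo1 (50uM final) reacts with free CoA thiol released as 20nM GCN5L2 acetylates H3(1-25) peptide (75uM) using acetyl-CoA (70uM). Compound and enzyme sat 15 min beforehand; 20 min room-temperature reaction.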
# Active calls of the source: *; u = inconclusive; x = no result given; [ ] = remark or other dose. Compounds with a hit are over-represented: about 18% of the library has one in this group of screens. The call rests on the fitted dose curve; in most records, active means well fitted curve in the direction sought with a large enough effect; inconclusive means small, poorly fitted or top-dose-only effect, or another doubt; inactive means no such curve, though single readings can be large; an effect the other way counts as inactive or inconclusive. On the % scale 0 is the no-effect control and ±100 the full control effect; potency means the concentration at half of the fitted maximal effect.
SMILES,TDP1 cell noCPT,VDR inh,DT40 TDP1 CPT,PLK1 PBD inh,TDP1 block,KAT2A inh
O=C(COc1cc2oc(=O)c3c(c2cc1Cl)CCC3)NCC(O)c1ccccc1 (centres undefined),u,20.1%,u,-8.4%,5.7%,-17.5%
Cc1ccc(S(=O)(=O)N2CCN(C(=O)C3CCCCC3)CC2)cc1,-8.1%,18.4%,-12.4%,-1.3%,4.0%,-3.3%
O=C(NC1CCN(Cc2ccccc2)CC1)c1ccccc1Cl,-0.3%,-11.7%,-0.2%,-5.5%,x,4.1%
CCN(CC)c1ccc(CNc2nc3ccccc3n2CCN2CCOCC2)cc1,18.4µM*,-8.7%,u,-5.3%,10.3%,-6.1%
COc1cc(C2=NOC(C(=O)NCc3ccco3)C2)cc(OC)c1OC (centres undefined),3.26µM*,13.6%,4.11µM*,-8.3%,0.0%,u
CC(C)c1nc(SCC(=O)N2CCCc3ccccc32)c2c(=O)n(C)c(=O)n(C)c2n1,6.51µM*,-4.5%,7.31µM*,1.6%,4.3%,-6.7%
N[C@@H](Cn1ccc(=O)n(Cc2ccccc2C(=O)O)c1=O)C(=O)O,0.9%,-0.1%,-17.1%,x,6.1%[56.1 µM],-24.6%
COc1ccc(NC(=O)CC2C(=O)N(c3ccc(F)cc3)C(=O)N2Cc2ccc3c(c2)OCO3)cc1 (centres undefined),u,u,-18.2%,x,9.0%,2.5%
CCc1cc(=O)oc2cc3occ(-c4ccc(OC)c(F)c4)c3cc12,2.06µM*,-20.3%,4.61µM*,-5.0%,-5.3%,1.0%
CCOc1ccc(-n2c(CCC(=O)O)ccc2-c2ccc(Br)cc2)cc1,u,10.2%,u,x,x,-19.7%
CC(=O)NC1=C(N(C)C2CCS(=O)(=O)C2)C(=O)c2ccccc2C1=O (centres undefined),9.2µM*,-21.4%,8.2µM*,-8.1%,-5.3%,-4.2%
O=C(NCCc1ccc(Cl)cc1)C1CCN(C(=O)c2ccc(F)cc2)CC1,18.4µM*,1.0%,u,0.2%,5.3%,-4.6%
Nc1c(C(=O)N/N=C/c2ccccc2Cl)oc2nc(-c3ccccc3)cc(-c3ccco3)c12,20.6µM*,18.0%,u,-10.9%,x,-1.5%
Cc1cc(C)cc(N2C(=O)CC(Sc3ncn[nH]3)C2=O)c1 (centres undefined),1.46µM*,14.2%,2.59µM*,23.8µM*,x,-2.4%
Cc1cc2c(cc1NC(=O)c1ccccc1C)n(C)c(=O)c(=O)n2C,2.4%,6.9%,-0.6%,x,4.5%,-15.0%
Cc1[nH]nc(SCC(=O)NC2CCCCC2)c1[N+](=O)[O-],-3.7%,-2.6%,-1.9%,-7.1%,5.3%,-6.6%
O=C1C=CC(=O)C2=C1C1c3ccccc3C2c2ccccc21,x,x,x,x,5.7%,x
NNC(=O)COc1cccc(Oc2ccccc2)c1,18.4µM*,12.3%,u,-14.3%,5.0%,-9.4%
CCCCc1ccc(N/C(N)=N/c2nc(C)cc(C)n2)cc1,5.17µM*,10.7%,u,-5.0%,-2.7%,-12.3%
COCCNC(=O)C(c1ccc(F)cc1)N(Cc1ccccc1)C(=O)CCC(=O)Nc1ccccn1 (centres undefined),-7.7%,-9.1%,1.4%,-3.7%,0.2%[0.0935 µM],-0.5%
O=C(NC1CC1)c1cc2cc3ccccc3nc2s1,u,2.3%,23.1µM*,-10.4%,0.0%,-4.0%
CCOC(=O)c1c(NC(=O)CSc2nnc(-c3ccccc3)n2CC)sc(C(C)=O)c1C,u,-1.2%,u,1.3%,2.1%,-0.6%
CN1CCN(c2nc(-c3ccncc3)nc3ccccc23)CC1,u,-13.9%,u,-2.1%,4.3%,-16.1%
CCN(CC)CCNc1c(C)cc(CO)c(Cl)c1C,-7.8%,x,11.4%,-11.0%,x,x
CC1CCN(C(=O)c2cccc(S(=O)(=O)N3CCN(c4ccccc4)CC3)c2)CC1,u,18.1%,u,1.5%,-5.3%,-0.5%
